Assay results: PubChem BioAssay (NCATS)
Inconclusive results are not listed. Calls of active or inactive are those of the source. Unless noted, calls follow the shape of the dose curve; as a rule, active = well fitted curve in the direction sought with a large enough effect; inconclusive = small, poorly fitted or top-dose-only effect, or another doubt; inactive = no such curve, though single readings can be large; an effect the other way counts as inactive or inconclusive.

Experiments:
[1] = biological target: Glucocorticoid receptor (Homo sapiens) (UniProt P04150); assay: qHTS assay for small molecule agonists of glucocorticoid receptor signaling (AID 588532; active = well fitted curve in the direction sought with a large enough effect in the signal ratio, with a control signal flat; the % refers to the signal ratio;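 also: 100% = dexamethasone at 0.1 µM and 0% = DMSO only wells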); settings: HeLa MMTV-bla, beta-lactamase ratio, agonist, 18 h; stronger effect = higher value; percent of dexamethasone control, DMSO zero
Method in brief: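 Titration series, up to 92 uM, applied to GRE-bla HeLa cells for 18 h at 37 C. Detection by CCF4 FRET substrate after 2 h at RT.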

[2] = biological target: Glucocorticoid receptor (Homo sapiens) (UniProt P04150); assay: qHTS assay for small molecule antagonists of glucocorticoid receptor signaling (AID 588533; active = well fitted inhibition curve with a large enough effect in the signal ratio, with a control signal flat, not every such curve was filed as active; the % refers to the signal ratio;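 also: cells stimulated with 2 nM dexamethasone as agonist; % is scaled to controls: 0 for no effect and ±100 for the full control effect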); settings: HeLa MMTV-bla, GRE beta-lactamase ratio, antagonist mode, 18 h; series mostly up to 76.8 µM
Method in brief: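 Antagonist-mode qHTS: compound titrations added to GRE-bla HeLa cells, then dexamethasone 2 nM final; 18 h, 37 C. CCF4 FRET fluorescence normalized to dexamethasone and DMSO; IC50 from Hill fit.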

[3] = biological target: Vitamin D3 receptor (Homo sapiens) (UniProt P11473); assay: qHTS assay for small molecule antagonists of vitamin D receptor signaling (AID 588541; calls by dose curve;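 also: receptor activated by calcitriol during compound treatment; % is scaled to controls: 0 for no effect and ±100 for the full control effect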); settings: HEK293T VDR-UAS-bla, beta-lactamase ratio, antagonist mode; series mostly up to 76.7 µM
Method in brief: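 VDR-UAS-bla HEK293T cells (2000/well, 2% charcoal-stripped FBS) were treated with titrated compounds plus 1-alpha,25-dihydroxyvitamin D3 (50 nM or 3 nM final) for 16 h at 37 C. CCF4 beta-lactamase fluorescence was read; Hill fits gave IC50.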

[4] = biological target: Vitamin D3 receptor (Homo sapiens) (UniProt P11473); assay: qHTS assay for small molecule agonists of vitamin D receptor signaling (AID 588543; calls by dose curve;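 also: 0% = DMSO basal and 100% = reference agonist control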); settings: HEK293T VDR-UAS-bla, beta-lactamase ratio, 16 h; series mostly up to 76.8 µM
Method in brief: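 GeneBLAzer VDR-UAS-bla HEK293T cells in 2% charcoal-stripped FBS medium were dosed with compound titrations for 16 h at 37 °C; CCF4 β-lactamase readout (405 nm ex, 460/530 nm em). EC50 and efficacy from Hill fits, normalized to 50 nM calcitriol (100%) and DMSO (0%).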

[5] = qHTS assay for small molecule agonists of retinoid X receptor alpha signaling (AID 588544; calls by dose curve;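 as to activation: 0% = DMSO basal wells and 100% = reference agonist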); settings: HEK293T RXRa-UAS-bla, beta-lactamase reporter, 18 h; 530 nm emission
[6] = biological target: Retinoic acid receptor RXR-alpha (Homo sapiens) (UniProt P19793); assay: as above; settings: HEK293T RXRa-UAS-bla, beta-lactamase reporter, 18 h; series mostly up to 76.7 µM
[7] = biological target: Thyroid hormone receptor beta (Homo sapiens) (UniProt P10828); assay: qHTS assay for small molecule agonists of thyroid hormone receptor beta signaling (AID 588545; calls by dose curve;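 also: 0% = DMSO only and 100% = 10 nM T3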); settings: TR-UAS-bla GripTite HEK 293, beta-lactamase ratio, agonist mode, 18 h; series mostly up to 76.7 µM
Method in brief: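 Beta-lactamase reporter activity under TR response element control is measured in HEK 293 cells after 18 hrs compound exposure. Signal is ratiometric CCF4 fluorescence, 460/530 nm.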

[8] = qHTS assay for small molecule antagonists of retinoid X receptor alpha signaling (AID 588546; active = well fitted inhibition curve with a large enough effect in the signal ratio, with a control signal flat, not every such curve was filed as active; the % refers to the signal ratio;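 also: cells stimulated with 9-cis-retinoic acid as agonist; % is scaled to controls: 0 for no effect and ±100 for the full control effect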); settings: HEK293T RXRa-UAS-bla, beta-lactamase ratio, antagonist mode; measured here: W530 green channel, cytotoxicity proxy
Method in brief: (§1)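 Beta-lactamase reporter inhibition, read as CCF4 fluorescence ratio (ex 405, em 460/530 nm) after 2 h at RT. HEK293T UAS-bla cells, 2500/well, were stimulated with 9-cis-RA at 500 or 100 nM final alongside test compound for 18 h at 37 C.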

[9] = biological target: Retinoic acid receptor RXR-alpha (Homo sapiens) (UniProt P19793); assay: as above; settings: HEK293T RXRa-UAS-bla, beta-lactamase ratio, antagonist mode
Method in brief: as §1

[10] = qHTS assay for small molecule agonists of the antioxidant response element (ARE) signaling pathway (AID 651741; active = well fitted activation curve with a large enough effect in the signal ratio; the % refers to the signal ratio; also: potency is read from the fitted curve at half-maximal effect; as to activation: % of control where 0% means no effect); settings: HepG2 ARE-bla reporter, beta-lactamase FRET ratio, 16 h; series mostly up to 96 µM
Method in brief: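 Compounds in DMSO are pinned onto HepG2 ARE-bla cells (2,000/well) that were preincubated 5 h; plates stay 16 h at 37 C, then beta-lactamase activity is detected with LiveBLAzer B/G substrate by fluorescence.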

[11] = qHTS assay for small molecule activators of the p53 signaling pathway (AID 651743; active = well fitted activation curve with a large enough effect in the signal ratio, not every such curve was filed as active; the % refers to the signal ratio; also: % of control where 0% means no effect); settings: HCT-116 p53RE-bla, beta-lactamase FRET ratio, 16 h; activation: stronger effect = higher value
Method in brief: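 Cell-based beta-lactamase reporter (p53 response elements, HCT-116 background). After a 5-hour preincubation, cells received compound for 16 hours at 37 C; substrate development ran 2 hours at room temperature.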

[12] = qHTS assay for environmental chemicals that activate the Aryl hydrocarbon Receptor (AhR) signaling pathway (AID 651777); settings: 1A2-DRE human hepatoma cells, luciferase, 24 h; activation: stronger effect = higher value; also: % of control where 0% means no effect; nearly all actives have a fitted effect of over 15% in size
Method in brief: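 Reporter gene assay: hepatoma cells with DRE/CYP1A2-luciferase, 24 hr compound incubation at 37 C, 5% CO2, luminescence after One-Glo (30 min, RT).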

[13] = biological target: Peroxisome proliferator-activated receptor alpha (Homo sapiens) (UniProt Q07869); assay: qHTS assay for small molecule agonists of the peroxisome proliferator-activated receptor alpha (PPARalpha) signaling pathway (AID 651778); settings: PathHunter PPARalpha complementation, chemiluminescence, 6 h; max response: stronger effect = higher value; also: % of control where 0% means no effect
Method in brief: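 Cells plated at 2,000/well and held overnight at 37 C, 5% CO2, then compound added by pin tool for 6 hr; after PathHunter detection reagent and 60 min at room temperature, chemiluminescence from enzyme complementation was read.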

[14] = qHTS assay for small molecule agonists of the antioxidant response element (ARE) signaling pathway measured by Nrf2-dependant transcriptional activity (AID 720636; active = well fitted curve in the direction sought with a large enough effect in the repeat runs; an effect the other way counts as inactive or inconclusive;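 also: HepG2 cells with an ARE-driven luciferase reporter; % of control where 0% means no effect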); settings: ARE-luc HepG2, Nrf2 luciferase reporter, 16 h; series mostly up to 92.4 µM
Method in brief: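 Nrf2-dependent transcription is measured in ARE-luc HepG2 cells: compound is applied for 16 hr at 37 C after a 6 hr attachment period, and luciferase activity is quantified by luminescence using ONE-Glo.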

[15] = qHTS assay for small molecule agonists of the antioxidant response element (ARE) signaling pathway measured by Nrf2-dependant transcriptional activity - cell viability counter screen (AID 720653; active = well fitted curve in the direction sought with a large enough effect in the repeat runs; an effect the other way counts as inactive or inconclusive; also: % is scaled to controls: 0 for no effect and ±100 for the full control effect); settings: ARE-bla HepG2 viability, CellTiter-Glo ATP luminescence, 16 h; max response: stronger effect = lower value
Method in brief: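 ARE-bla HepG2 cells (2,000/well) rested 5 hrs at 37C/5% CO2, then exposed to compounds in DMSO for 16 hrs. Viability was read in the same wells as intracellular ATP by luminescence, 30 min at room temperature after reagent addition.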

[16] = qHTS assay for cell viability of HEK293 cells (AID 743288); settings: ATP luminescence (CellTiter-Glo), 18 h; max response: stronger effect = lower value; also: % is scaled to controls: 0 for no effect and ±100 for the full control effect; nearly all actives have a fitted effect of over 50% in size
Method in brief: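 Parental HEK293 cells were seeded at 2,000 cells/well, rested at least 5 h at 37 C, then exposed to compounds in DMSO for 18 h at 37 C. Viability was read as ATP-dependent luciferase luminescence after 30 min at room temperature.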

[17] = qHTS assay for cell viability of the p53RE-bla HCT-116 cell line (AID 743292); settings: p53RE-bla HCT-116 viability, ATP luminescence, 16 h; series mostly up to 95 µM; also: % is scaled to controls: 0 for no effect and ±100 for the full control effect; nearly all actives have a fitted effect of over 55% in size
Method in brief: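 ATP-based luminescence, 16 h compound exposure at 37 C, p53RE-bla HCT-116 cells at 4,000/well.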

[18] = biological target: Nuclear receptor subfamily 1 group I member 2 (Rattus norvegicus) (UniProt Q9R1A7); assay: qHTS assay for small molecule activators of the rat pregnane X receptor (rPXR) signaling pathway (AID 651751; call rule not given here; also: 0% is about no effect); settings: rPXR reporter cells, luciferase (One-Glo), 24 h
[19] = qHTS assay for small molecule activators of the human pregnane X receptor (PXR) signaling pathway (AID 720659; call rule not given here; also: 0% is about no effect); settings: DPX-2 HepG2 CYP3A4-luciferase, 24 h; series mostly up to 92.3 µM
[20] = qHTS assay for small molecule antagonists of peroxisome proliferator-activated receptor delta signaling (AID 588535); settings: HEK293T PPARd-UAS-bla, beta-lactamase FRET ratio, 18 h; 460 nm channel;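 also: cells co-treated with a PPAR-delta agonist as stimulator during compound exposure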
Method in brief: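 Reporter: UAS-bla under PPAR-delta response element, HEK293T host. Medium: 2% charcoal/dextran FBS. Dosing: titration, 18 hrs, 37 C. Detection: CCF4, 2 hrs RT, 405 ex/460 and 530 em.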

Sequence of Vitamin D3 receptor (Homo sapiens) (P11473 whole entry, looked up): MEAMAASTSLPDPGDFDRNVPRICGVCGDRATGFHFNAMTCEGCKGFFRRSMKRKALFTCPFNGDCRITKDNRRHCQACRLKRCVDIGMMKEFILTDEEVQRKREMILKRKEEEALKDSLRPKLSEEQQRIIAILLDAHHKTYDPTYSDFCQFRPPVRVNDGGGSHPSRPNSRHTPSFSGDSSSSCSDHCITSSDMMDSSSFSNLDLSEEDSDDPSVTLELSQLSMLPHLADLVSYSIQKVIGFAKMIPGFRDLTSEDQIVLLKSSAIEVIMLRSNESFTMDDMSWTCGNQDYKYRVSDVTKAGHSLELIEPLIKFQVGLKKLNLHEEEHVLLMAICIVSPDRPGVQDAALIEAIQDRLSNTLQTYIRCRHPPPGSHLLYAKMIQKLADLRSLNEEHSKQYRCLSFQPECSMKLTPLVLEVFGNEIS
Sequence of Glucocorticoid receptor (Homo sapiens) (P04150 whole entry, looked up): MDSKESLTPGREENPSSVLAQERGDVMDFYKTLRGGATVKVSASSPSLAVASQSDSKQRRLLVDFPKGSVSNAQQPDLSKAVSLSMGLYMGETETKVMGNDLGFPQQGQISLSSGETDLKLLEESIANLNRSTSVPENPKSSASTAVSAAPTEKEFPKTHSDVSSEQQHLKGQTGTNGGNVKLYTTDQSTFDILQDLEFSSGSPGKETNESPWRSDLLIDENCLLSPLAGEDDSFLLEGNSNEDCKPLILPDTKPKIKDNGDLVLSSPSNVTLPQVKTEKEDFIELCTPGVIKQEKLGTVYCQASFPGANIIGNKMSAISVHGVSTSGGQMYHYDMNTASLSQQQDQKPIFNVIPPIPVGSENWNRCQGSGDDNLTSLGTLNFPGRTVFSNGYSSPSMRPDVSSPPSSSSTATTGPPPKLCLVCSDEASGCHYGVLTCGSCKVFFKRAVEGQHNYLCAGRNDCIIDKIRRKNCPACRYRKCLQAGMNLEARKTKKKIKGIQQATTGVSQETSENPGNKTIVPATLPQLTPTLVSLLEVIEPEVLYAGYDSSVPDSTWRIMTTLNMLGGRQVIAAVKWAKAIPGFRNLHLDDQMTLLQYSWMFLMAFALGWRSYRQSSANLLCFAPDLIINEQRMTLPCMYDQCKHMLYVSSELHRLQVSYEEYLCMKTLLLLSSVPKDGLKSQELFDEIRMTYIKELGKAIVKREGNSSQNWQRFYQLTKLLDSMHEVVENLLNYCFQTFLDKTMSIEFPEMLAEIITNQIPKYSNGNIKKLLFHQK
Sequence of Peroxisome proliferator-activated receptor alpha (Homo sapiens) (Q07869 whole entry, looked up): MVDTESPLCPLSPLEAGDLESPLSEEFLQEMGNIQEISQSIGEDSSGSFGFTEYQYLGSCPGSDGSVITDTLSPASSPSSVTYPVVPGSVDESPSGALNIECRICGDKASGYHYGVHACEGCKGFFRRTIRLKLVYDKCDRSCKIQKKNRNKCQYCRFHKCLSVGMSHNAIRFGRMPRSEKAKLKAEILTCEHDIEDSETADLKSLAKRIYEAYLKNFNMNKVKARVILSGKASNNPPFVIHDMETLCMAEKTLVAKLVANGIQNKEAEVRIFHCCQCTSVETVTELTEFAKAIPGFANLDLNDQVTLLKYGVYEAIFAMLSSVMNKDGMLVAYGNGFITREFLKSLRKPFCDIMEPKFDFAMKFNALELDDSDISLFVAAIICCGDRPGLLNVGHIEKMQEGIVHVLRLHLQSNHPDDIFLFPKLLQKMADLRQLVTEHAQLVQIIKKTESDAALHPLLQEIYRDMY
Sequence of Thyroid hormone receptor beta (Homo sapiens) (P10828 whole entry, looked up): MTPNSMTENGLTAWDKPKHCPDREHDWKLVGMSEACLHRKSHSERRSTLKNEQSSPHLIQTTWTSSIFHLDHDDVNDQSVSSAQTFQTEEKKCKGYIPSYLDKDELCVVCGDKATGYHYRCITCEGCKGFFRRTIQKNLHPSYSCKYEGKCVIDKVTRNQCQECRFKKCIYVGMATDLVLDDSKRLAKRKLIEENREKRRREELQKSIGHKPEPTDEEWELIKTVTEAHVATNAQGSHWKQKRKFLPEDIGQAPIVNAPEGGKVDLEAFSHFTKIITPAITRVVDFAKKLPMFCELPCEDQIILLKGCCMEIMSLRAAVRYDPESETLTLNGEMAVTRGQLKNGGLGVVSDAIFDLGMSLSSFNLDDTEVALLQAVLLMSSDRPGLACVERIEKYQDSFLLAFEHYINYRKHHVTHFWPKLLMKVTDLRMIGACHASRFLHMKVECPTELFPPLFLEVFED
Sequence of Nuclear receptor subfamily 1 group I member 2 (Rattus norvegicus) (Q9R1A7 whole entry, looked up): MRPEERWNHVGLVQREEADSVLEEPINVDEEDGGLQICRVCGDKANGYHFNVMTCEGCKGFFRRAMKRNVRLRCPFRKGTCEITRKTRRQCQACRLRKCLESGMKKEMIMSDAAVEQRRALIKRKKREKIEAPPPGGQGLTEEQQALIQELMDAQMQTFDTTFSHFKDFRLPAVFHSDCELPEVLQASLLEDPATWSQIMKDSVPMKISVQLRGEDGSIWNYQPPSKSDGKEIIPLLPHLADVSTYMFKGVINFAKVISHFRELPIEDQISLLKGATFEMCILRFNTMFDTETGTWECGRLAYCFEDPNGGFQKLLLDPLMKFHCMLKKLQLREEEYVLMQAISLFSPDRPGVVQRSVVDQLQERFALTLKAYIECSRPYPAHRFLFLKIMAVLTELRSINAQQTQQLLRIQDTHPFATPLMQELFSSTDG
Sequence of Retinoic acid receptor RXR-alpha (Homo sapiens) (P19793 whole entry, looked up): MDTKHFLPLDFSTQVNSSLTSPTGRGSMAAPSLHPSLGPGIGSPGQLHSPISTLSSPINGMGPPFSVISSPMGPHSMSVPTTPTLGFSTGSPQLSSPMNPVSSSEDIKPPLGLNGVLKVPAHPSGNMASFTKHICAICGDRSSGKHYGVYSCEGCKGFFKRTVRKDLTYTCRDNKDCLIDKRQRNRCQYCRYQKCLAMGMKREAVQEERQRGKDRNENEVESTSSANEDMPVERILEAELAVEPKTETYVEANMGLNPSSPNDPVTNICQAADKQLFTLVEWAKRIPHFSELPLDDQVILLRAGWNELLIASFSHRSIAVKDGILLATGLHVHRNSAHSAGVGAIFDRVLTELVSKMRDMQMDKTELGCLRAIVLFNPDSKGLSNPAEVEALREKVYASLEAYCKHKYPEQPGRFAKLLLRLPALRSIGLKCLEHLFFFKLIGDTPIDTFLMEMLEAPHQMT

SMILES | activation [1] | Potency [2] | Potency [3] | outcome [4] | max response [5] [%] | Potency [6] | Potency [7] | max response [8] [%] | max response [9] | Potency [10] | activation [11] | activation [12] | max response [13] | Potency [14] | max response [15] | max response [16] | Potency [17] | max response [18] | outcome [19] | max response [20] [%]
C=C(C)C(=O)OCCOCCOCCOC(=O)C(=C)C | 9.85% (inactive) | inactive | inactive | inactive | 1.13 | inactive | inactive | 3.38 | 4.6% (inactive) | inactive | -4.46% (inactive) | -1.22% (inactive) | -0.929% (inactive) | inactive | -16.9% (inactive) | -8.3% (inactive) | inactive | -0.564% (inactive) | inactive | –
COc1cc(Cl)c(OC)cc1N | -0.0557% (inactive) | inactive | inactive | inactive | -3.24 | inactive | – | 1.78 | -0.61% (inactive) | – | – | – | -0.316% (inactive) | inactive | 1.98% (inactive) | -8.15% (inactive) | inactive | 6.4% (inactive) | – | -0.344
CCCCCCCC/C=C\CCCCCCCC(=O)OC | -1.79% (inactive) | inactive | inactive | inactive | -13.4 | inactive | inactive | -9.12 | -0.729% (inactive) | – | – | -0.866% (inactive) | 4.75% (inactive) | inactive | -4.89% (inactive) | -6.3% (inactive) | inactive | 0.29% (inactive) | inactive | -11.5
CCOCCOCCOCC | -5.25% (inactive) | inactive | inactive | inactive | -3.22 | inactive | inactive | -7.04 | -12.1% (inactive) | – | -1.74% (inactive) | 0.117% (inactive) | -2.34% (inactive) | – | -4.14% (inactive) | – | inactive | 1.72% (inactive) | inactive | 12.8
CCCCCCCCCC(=O)OC | – | – | – | – | -16.2 | inactive | – | -11.2 | 2.82% (inactive) | – | – | 0.259% (inactive) | – | inactive | -16.8% (inactive) | -11.5% (inactive) | inactive | -1.31% (inactive) | inactive | -5.35
CC(C)CCCCOC(=O)c1ccccc1C(=O)OCCCCC(C)C | -8.95% (inactive) | inactive | – | – | 6.42 | inactive | inactive | -6.23 | -8.08% (inactive) | – | -3.26% (inactive) | 0.811% (inactive) | 2.93% (inactive) | inactive | -11% (inactive) | -17.5% (inactive) | inactive | 13.4% (inactive) | – | -26.8
CCOC(=O)NCCOc1ccc(Oc2ccccc2)cc1 | – | – | inactive | – | – | – | inactive | – | – | 30.6 µM (active) | – | 5.93% (inactive) | -0.313% (inactive) | – | -19.4% (inactive) | – | inactive | – | – | -16.1
